Source: PubChem BioAssay
Records with an inconclusive call do not appear. Activity calls are given as the source filed them.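 Rule for the calls, unless noted: active = viability at or below 27.92% in each of two runs, the all-compound median minus 4 SD; inconclusive = no clear call, values can overlap the other calls; inactive = the rest.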

Assay: growth suppression of beta-catenin knockout HCT116, pilot screen, human colon tumor cells (AID 823;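 active = cell viability at or below a set limit in both duplicate runs, the limit being the all-compound median minus 4 SD, cut at about 23% in these data, passing the limit was not always enough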;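 note: 0% = wells killed by 20 µM Hyamine and 100% = untreated DMSO cell wells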)
Conditions: CellTiter-Glo, 60 h, at 10 µM, active compounds read low
With `CN(C)CCNC(=O)c1cc2cc(Br)ccc2oc1=O` the viability was 81.6% (inactive). In the case of `CCOc1ccc(C2CC(c3cccc(OC)c3)Nc3ncnn32)cc1` (stereo unspecified), the viability is reported as 94% (inactive). For `COc1ccc(C(=O)N2CCC(C(=O)Nc3cccc(C)c3)CC2)cc1OC`, the viability was 106% (inactive). For `CCOC(=O)C1C(=O)N(C(=O)c2cncc(Br)c2)CC1c1ccccc1` (stereo unspecified), the viability was 101% (inactive). With `O=C(Nc1nnc(-c2ccc(Cl)cc2)o1)c1ccccc1Br` the viability was 68.8% (inactive). With `O=C(O)c1cccc2c1C(=O)N(C1CCCCC1)C2` the viability was 104% (inactive). For `CCOC(=O)C1CCCN(C(=O)Cn2nc(CC)n3c(cc4sccc43)c2=O)C1` (stereo unspecified), the viability was 105% (inactive). For `CCOCCCNC(=O)C(c1ccc(C)cc1)N(Cc1ccc2c(c1)OCO2)C(=O)CNC(C)=O` (stereo unspecified), the viability was 100% (inactive). With `CSc1ccc(Cl)c(C(=O)NCc2ccco2)c1` the viability was 85.8% (inactive). For `O=C(CSc1ncnc2c1oc1ccccc12)Nc1cccc(C(F)(F)F)c1`, the viability was 86.3% (inactive). In the case of `O=C(Nc1ccc(-c2nc3cccnc3s2)cc1)c1ccco1`, the viability is reported as 90% (inactive). With `O=C(O)CN1C(=O)C2C3C=CC(C3)C2C1=O` (stereo unspecified) the viability was 102% (inactive). In the case of `CCCn1c(N2CCN(Cc3cccc(C)c3)CC2)nc2c1c(=O)[nH]c(=O)n2C`, the viability is reported as 89.3% (inactive). In the case of `O=C(O)CC(CNS(=O)(=O)c1ccccc1)c1ccccc1` (stereo unspecified), the viability is reported as 100% (inactive). With `CC1Cc2nc(SCC(=O)OCc3ccccc3)n(C)c(=O)c2S1` (stereo unspecified) the viability was 102% (inactive). In the case of `C=CCn1c(=O)c(C(=O)Nc2ccccc2OC)c(O)c2ccccc21`, the viability is reported as 104% (inactive). In the case of `O=C(NCC1CCCO1)c1ccc(CS(=O)(=O)c2ccc(Br)cc2)o1` (stereo unspecified), the viability is reported as 97.8% (inactive). In the case of `Oc1cc(Cc2ccccc2)cnc1CN1CCCCC1`, the viability is reported as 95.6% (inactive). In the case of `CCOc1ccccc1NC(=O)CSc1nnc(-c2ccccn2)n1Cc1ccco1`, the viability is reported as 96.9% (inactive). In the case of `COc1ccc(OC)c2sc(NC(=O)c3ccc(S(=O)(=O)N(C)C)cc3)nc12`, the viability is reported as 72.9% (inactive). For `O=C(CN1C(=O)c2ccccc2S1(=O)=O)NC1CCCCCC1`, the viability was 102% (inactive). For `CCN(CCC(=O)Nc1cc(OC)cc(OC)c1)Cc1ccccc1`, the viability was 84.4% (inactive).

Assay: growth suppression of PTEN-deleted HCT116, pilot screen, cell-based, HCT116 clonal line, CellTiter-Glo (AID 824);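 note: 0% = 20 µM Hyamine control and 100% = vehicle cell control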
Conditions: 60 h, at 10 µM, active compounds read low
In the case of `O=C(NCc1ccco1)c1cc(S(=O)(=O)N2CCOCC2)ccc1Cl`, the viability is reported as 95.2% (inactive). With `CCCCCOC(=O)NCC(O)c1ccccc1` (stereo unspecified) the viability was 95.5% (inactive). For `CC(NC(=O)c1ccc(Cl)cc1)C(=O)N1CCCCC1` (stereo unspecified), the viability was 96.9% (inactive). For `CCOc1ccc(S(=O)(=O)Nc2ccccc2C(=O)NCC2CCCO2)cc1` (stereo unspecified), the viability was 95.5% (inactive). With `CCOC(=O)c1sc2nc(NC(=O)c3cccs3)sc2c1C` the viability was 87.4% (inactive). For `Cc1noc(C)c1S(=O)(=O)NC1CCN(Cc2ccccc2)CC1`, the viability was 94.1% (inactive). In the case of `CCOC(=O)c1ccccc1NC(=O)C1COc2ccccc2O1` (stereo unspecified), the viability is reported as 87.8% (inactive). In the case of `CCOC(=O)N1CCC(NC(=O)C2CCN(Cc3nc(-c4ccc(CC)cc4)oc3C)CC2)CC1`, the viability is reported as 85.9% (inactive). In the case of `Cc1ccc(C2CC(c3cccc(C)c3)n3ncnc3N2)cc1` (stereo unspecified), the viability is reported as 86.1% (inactive). In the case of `CCN1C(=O)C(O)(CC(=O)c2ccc3c(c2)OCCO3)c2ccccc21` (stereo unspecified), the viability is reported as 94% (inactive). In the case of `CN(C)c1nc(N)nc(-c2cccnc2)n1`, the viability is reported as 103% (inactive). For `CCOC(=O)c1cccc(NC(=O)CNC(=O)C2CCCCC2)c1`, the viability was 99.2% (inactive). In the case of `Cn1cc(S(=O)(=O)Nc2ccc(F)cc2F)c(=O)n(C)c1=O`, the viability is reported as 95% (inactive). In the case of `O=C1NCCCC1C(=O)NCCNC(=O)C(F)(F)F` (stereo unspecified), the viability is reported as 94.7% (inactive). In the case of `CCc1ccc(C2CC(c3cccc(Cl)c3)n3nc(N)nc3N2)cc1` (stereo unspecified), the viability is reported as 65.6% (inactive). With `CN1CCN(C(=O)c2ccccc2NC(=O)Cc2ccccc2)CC1` the viability was 103% (inactive). For `Cc1nnc(Sc2nc3c(c(=O)[nH]c(=O)n3C)n2Cc2ccccc2Cl)s1`, the viability was 90.5% (inactive). With `CN(C)CCNC(=O)c1cc2cc(Br)ccc2oc1=O` the viability was 84.5% (inactive). With `CCOc1ccc(C2CC(c3cccc(OC)c3)Nc3ncnn32)cc1` (stereo unspecified) the viability was 90% (inactive). For `COc1ccc(C(=O)N2CCC(C(=O)Nc3cccc(C)c3)CC2)cc1OC`, the viability was 96.7% (inactive). With `CCOC(=O)C1C(=O)N(C(=O)c2cncc(Br)c2)CC1c1ccccc1` (stereo unspecified) the viability was 106% (inactive). For `O=C(Nc1nnc(-c2ccc(Cl)cc2)o1)c1ccccc1Br`, the viability was 60.9% (inactive). With `O=C(O)c1cccc2c1C(=O)N(C1CCCCC1)C2` the viability was 98.3% (inactive). For `CCOC(=O)C1CCCN(C(=O)Cn2nc(CC)n3c(cc4sccc43)c2=O)C1` (stereo unspecified), the viability was 105% (inactive). In the case of `CCOCCCNC(=O)C(c1ccc(C)cc1)N(Cc1ccc2c(c1)OCO2)C(=O)CNC(C)=O` (stereo unspecified), the viability is reported as 102% (inactive). For `CSc1ccc(Cl)c(C(=O)NCc2ccco2)c1`, the viability was 81.6% (inactive). For `O=C(CSc1ncnc2c1oc1ccccc12)Nc1cccc(C(F)(F)F)c1`, the viability was 84% (inactive). With `O=C(Nc1ccc(-c2nc3cccnc3s2)cc1)c1ccco1` the viability was 80.4% (inactive). In the case of `O=C(O)CN1C(=O)C2C3C=CC(C3)C2C1=O` (stereo unspecified), the viability is reported as 88% (inactive). In the case of `CCCn1c(N2CCN(Cc3cccc(C)c3)CC2)nc2c1c(=O)[nH]c(=O)n2C`, the viability is reported as 82.8% (inactive). For `O=C(O)CC(CNS(=O)(=O)c1ccccc1)c1ccccc1` (stereo unspecified), the viability was 98.6% (inactive). In the case of `CC1Cc2nc(SCC(=O)OCc3ccccc3)n(C)c(=O)c2S1` (stereo unspecified), the viability is reported as 93.8% (inactive). For `C=CCn1c(=O)c(C(=O)Nc2ccccc2OC)c(O)c2ccccc21`, the viability was 90.1% (inactive). In the case of `O=C(NCC1CCCO1)c1ccc(CS(=O)(=O)c2ccc(Br)cc2)o1` (stereo unspecified), the viability is reported as 97.9% (inactive). For `Oc1cc(Cc2ccccc2)cnc1CN1CCCCC1`, the viability was 98% (inactive). In the case of `CCOc1ccccc1NC(=O)CSc1nnc(-c2ccccn2)n1Cc1ccco1`, the viability is reported as 98.5% (inactive). With `COc1ccc(OC)c2sc(NC(=O)c3ccc(S(=O)(=O)N(C)C)cc3)nc12` the viability was 68.9% (inactive). In the case of `O=C(CN1C(=O)c2ccccc2S1(=O)=O)NC1CCCCCC1`, the viability is reported as 101% (inactive). For `CCN(CCC(=O)Nc1cc(OC)cc(OC)c1)Cc1ccccc1`, the viability was 85.8% (inactive).
